Consider 6 compounds from PubChem BioAssay (EPA / NIEHS).

Read-out in test [1]: serum amyloid A (SAA), SAA1 (gene 6288)
The test can be described thus: BSK_CASM3C_SAA: BioMAP Diversity Plus: CASM3C Assay for serum amyloid A (SAA) Biomarker Activity (AID 2283049).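 Also: SAA protein level quantified by ELISA.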 Particulars: primary human coronary artery smooth muscle cells; actives raise or lower the signal.

The nature of test [2]: BSK_CASM3C_SRB: Viability Assessment in the BioMAP Diversity Plus: CASM3C Assay (AID 2283050). To be noted: primary human coronary artery smooth muscle cells.
Read-out in test [3]: Thrombomodulin, THBD (gene 7056)
The test can be described thus: BSK_CASM3C_Thrombomodulin: BioMAP Diversity Plus: CASM3C Assay for Thrombomodulin Biomarker Activity (AID 2283051).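 Also: thrombomodulin protein level measured by ELISA 24 h after dosing.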 Particulars: primary human coronary artery smooth muscle cells; actives raise or lower the signal.

Read-out in test [4]: Tissue Factor, F3 (gene 2152)
The test is described as follows: BSK_CASM3C_TissueFactor: BioMAP Diversity Plus: CASM3C Assay for Tissue Factor Biomarker Activity (AID 2283052).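 Also: cell surface tissue factor protein level read by ELISA.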 Particulars: primary human coronary artery smooth muscle cells; actives raise or lower the signal.

Read-out in test [5]: Interferon-gamma inducible Protein 10 (IP10), CXCL10 (gene 3627)
The test is described as follows: BSK_hDFCGF_IP10: BioMAP Diversity Plus: hDFCGF Assay for Interferon-gamma inducible Protein 10 (IP10) Biomarker Activity (AID 2283053). Particulars: primary human foreskin fibroblasts; actives raise or lower the signal. In a few lines: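 Primary human foreskin fibroblasts exposed to chemicals for 24 h. IP-10 measured by ELISA; changes fitted bidirectionally against DMSO baseline.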

Read-out in test [6]: Urokinase-type plasminogen activator receptor (uPAR), PLAUR (gene 5329)
The test can be described thus: BSK_CASM3C_uPAR: BioMAP Diversity Plus: CASM3C Assay for Urokinase-type plasminogen activator receptor (uPAR) Biomarker Activity (AID 2283054).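 Also: cell-surface uPAR protein level quantified by ELISA.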 Particulars: primary human coronary artery smooth muscle cells; actives raise or lower the signal.

Read-out in test [7]: Vascular cell adhesion molecule 1 (VCAM1), VCAM1 (gene 7412)
The test can be described thus: BSK_CASM3C_VCAM1: BioMAP Diversity Plus: CASM3C Assay for Vascular cell adhesion molecule 1 (VCAM1) Biomarker Activity (AID 2283055).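 Also: VCAM-1 protein level quantified by ELISA on the cells.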 Particulars: primary human coronary artery smooth muscle cells; actives raise or lower the signal.

Read-out in test [8]: Collagen III, COL3A1 (gene 1281)
The test is described as follows: BSK_hDFCGF_CollagenIII: BioMAP Diversity Plus: hDFCGF Assay for Collagen III Biomarker Activity (AID 2283056). Particulars: primary human foreskin fibroblasts; actives raise or lower the signal. In a few lines: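 Response relative to DMSO, fitted in both directions, reflects ELISA-measured collagen III in human primary skin fibroblasts 24 h after compound addition.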

Read-out in test [9]: Epidermal growth factor receptor (EGFR), EGFR (gene 1956)
The test is described as follows: BSK_hDFCGF_EGFR: BioMAP Diversity Plus: hDFCGF Assay for Epidermal growth factor receptor (EGFR) Biomarker Activity (AID 2283057). Particulars: primary human foreskin fibroblasts; actives raise or lower the signal. The method in brief:
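Primary human foreskin fibroblasts (hDFCGF system), sampled 24 h after dosing; EGFR quantified by ELISA. Bidirectional fit relative to DMSO baseline; SRB total-protein staining in parallel cultures for cytotoxicity.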

Read-out in test [10]: Interleukin-8 (IL8), CXCL8 (gene 3576)
The test can be described thus: BSK_hDFCGF_IL8: BioMAP Diversity Plus: hDFCGF Assay for Interleukin-8 (IL8) Biomarker Activity (AID 2283058). Particulars: primary human foreskin fibroblasts; actives raise or lower the signal. The method in brief:
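Fibroblast monolayers (human foreskin, hDFCGF) received test chemical for 24 h before ELISA detection of IL-8; either increases or decreases relative to DMSO count as activity.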

Test [11] in a line: BSK_hDFCGF_Proliferation: Cell Proliferation Assessment in the BioMAP Diversity Plus: hDFCGF Assay (AID 2283059).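 Also: curves fitted for both rise and fall of signal versus DMSO baseline.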 Particulars: primary human foreskin fibroblasts. In a few lines: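 This proliferation readout used SRB total-protein staining of human foreskin fibroblasts […], normalized to DMSO with bidirectional curve fitting.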
Read-out in test [12]: Macrophage colony-stimulating factor (MCSF), CSF1 (gene 1435)
The test can be described thus: BSK_hDFCGF_MCSF: BioMAP Diversity Plus: hDFCGF Assay for Macrophage colony-stimulating factor (MCSF) Biomarker Activity (AID 2283060). To be noted: primary human foreskin fibroblasts; actives raise or lower the signal. The method in brief:
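fibroblasts (human foreskin, primary), 24 h post-dose; M-CSF by ELISA; bidirectional fit, DMSO = baseline.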

Test [13] in a line: BSK_hDFCGF_SRB: Viability Assessment in the BioMAP Diversity Plus: hDFCGF Assay (AID 2283061).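 Also: cells exposed to compound for 24 h before the read.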 Particulars: primary human foreskin fibroblasts. The method in brief:
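SRB-based viability read on primary human skin fibroblasts at 24 h: TCA fixation, 0.1% dye, 560 nm. Gain or loss of signal is fitted against the DMSO negative control.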

Read-out in test [14]: TIMP metallopeptidase inhibitor 1 (TIMP1), TIMP1 (gene 7076)
The test can be described thus: BSK_hDFCGF_TIMP1: BioMAP Diversity Plus: hDFCGF Assay for TIMP metallopeptidase inhibitor 1 (TIMP1) Biomarker Activity (AID 2283062). Particulars: primary human foreskin fibroblasts; actives raise or lower the signal. In a few lines:
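Bidirectional curve fitting against DMSO baseline yielded this endpoint, based on ELISA detection of TIMP-1 in primary human foreskin fibroblasts exposed to compound for 24 h.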

Read-out in test [15]: Monokine induced gamma interferon (MIG), CXCL9 (gene 4283)
The test is described as follows: BSK_hDFCGF_MIG: BioMAP Diversity Plus: hDFCGF Assay for Monokine induced gamma interferon (MIG) Biomarker Activity (AID 2283063). To be noted: primary human foreskin fibroblasts; actives raise or lower the signal. In a few lines: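 Endpoint derived by bidirectional fitting relative to DMSO; MIG quantified via ELISA in primary human foreskin fibroblasts harvested 24 h after dosing.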

Read-out in test [16]: Matrix Metallopeptidase 1 (MMP1), MMP1 (gene 4312)
The test can be described thus: BSK_hDFCGF_MMP1: BioMAP Diversity Plus: hDFCGF Assay for Matrix Metallopeptidase 1 (MMP1) Biomarker Activity (AID 2283064). Particulars: primary human foreskin fibroblasts; actives raise or lower the signal. In a few lines:
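Primary human foreskin fibroblasts exposed to chemicals for 24 h; MMP1 measured by ELISA. Cytotoxicity tracked by SRB staining in parallel cultures; bidirectional fit relative to DMSO.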

Read-out in test [17]: Vascular cell adhesion molecule 1 (VCAM1), VCAM1 (gene 7412)
The test is described as follows: BSK_hDFCGF_VCAM1: BioMAP Diversity Plus: hDFCGF Assay for Vascular cell adhesion molecule 1 (VCAM1) Biomarker Activity (AID 2283065).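 As to AC50: VCAM-1 protein level quantified by ELISA after 24 h chemical exposure.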 Particulars: primary human foreskin fibroblasts; actives raise or lower the signal. In a few lines: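 Measured after 24 h chemical treatment of primary human skin fibroblasts, VCAM-1 was detected by ELISA and concentration-response analysed in both directions versus DMSO vehicle.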

Read-out in test [18]: Plasminogen activator inhibitor-1 (PAI1), SERPINE1 (gene 5054)
The test is described as follows: BSK_hDFCGF_PAI1: BioMAP Diversity Plus: hDFCGF Assay for Plasminogen activator inhibitor-1 (PAI1) Biomarker Activity (AID 2283066). To be noted: primary human foreskin fibroblasts; actives raise or lower the signal. In a few lines: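 Human foreskin fibroblast primary cells, 24 h chemical exposure; PAI-1 measured by ELISA. Bidirectional fitting relative to DMSO; parallel cultures stained with SRB for total protein to flag overt cytotoxicity.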

Read-out in test [19]: Intercellular Adhesion Molecule 1 (ICAM1), ICAM1 (gene 3383)
The test is described as follows: BSK_KF3CT_ICAM1: BioMAP Diversity Plus: KF3CT Assay for Intercellular Adhesion Molecule 1 (ICAM1) Biomarker Activity (AID 2283067). Particulars: primary human keratinocytes with fibroblasts; actives raise or lower the signal. The method in brief:
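Bidirectional curve fitting against a DMSO baseline was applied to ICAM-1 ELISA signal from primary human skin co-cultures harvested 24 h after treatment, with SRB staining of parallel wells for overt cytotoxicity.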

Read-out in test [20]: Interferon-gamma inducible Protein 10 (IP10), CXCL10 (gene 3627)
The test can be described thus: BSK_KF3CT_IP10: BioMAP Diversity Plus: KF3CT Assay for Interferon-gamma inducible Protein 10 (IP10) Biomarker Activity (AID 2283068). Particulars: primary human keratinocytes with fibroblasts; actives raise or lower the signal. The method in brief: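 Signal is secreted/surface IP-10 by ELISA in a human primary skin co-culture of keratinocytes and foreskin fibroblasts, taken 24 h post-dosing; DMSO served as negative control.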

Calls of active or inactive are those of the source. The calls were made as follows: active = hit-call score of the fitted dose curve at least 0.9, where 1 is the maximum; inactive = score below 0.9.

In the case of `CC1(C)Cc2cccc(O)c2O1`, the outcome in test [1], in [2], in [3], in [4], in [5] and in test [6] was inactive. The outcome in [7], in test [8], in [9], in test [10], in test [11] and in [12] was inactive. The result in [13], in [14], in [15], in test [16], in test [17] and in test [18] was inactive. The result in [19] and in test [20] was inactive.

With `O=C(O)C(F)(F)C(F)(F)C(F)(F)C(F)(F)C(F)(F)C(F)(F)F`, the result in test [1], in test [2], in [3], in [4], in test [5] and in test [6] was inactive. For the same compound, the outcome in test [7], in test [8], in test [9], in [10], in test [12] and in test [13] was inactive. The result in [14], in test [15], in test [16], in test [17], in test [18] and in test [19] was inactive. Moreover, in [20], the result was inactive.

`C=CC(=O)OCCCCCC(C)C`: the outcome in [1], in test [2], in test [3], in test [4], in test [5] and in test [6] was inactive. Besides, the result in test [7], in test [8], in test [9], in test [10], in test [12] and in test [13] was inactive. Also, the result in test [14], in [15], in test [16], in [17], in [18] and in test [19] was inactive. In [20], the result was inactive.

Take `COP(=S)(OC)Oc1ccc(S(=O)(=O)N(C)C)cc1`: the outcome in test [1], in test [2], in test [3], in test [4], in test [5] and in test [6] was inactive. Moreover, the result in test [7], in [8], in [9], in test [10], in test [12] and in test [13] was inactive. In addition, the result in test [14], in test [15], in test [16], in test [17], in test [18] and in [19] was inactive. Also, the outcome in [20] was inactive.

As to `CCNc1nc(NC(C)(C)C)nc(SC)n1`, the result in test [1], in [2], in test [3], in test [4], in test [5] and in test [6] was inactive. Also, the result in test [7], in [8], in test [9], in test [10], in test [12] and in [13] was inactive. Also, the result in [14], in test [15], in test [16], in test [17], in [18] and in test [19] was inactive. Also, in test [20], the result was inactive.

Turning to `CC(=O)[O][Hg][c]1ccccc1`, the concentration at half-maximal activity (AC50) (usually the concentration at which the activity in the assay is half-maximal) was 470 nM (active) in test [1]; 148 nM (active) in test [2]; 3970 nM (active) in [4]; 289 nM (active) in test [5]; 487 nM (active) in test [6]; 836 nM (active) in [7]. For the same compound, the AC50 in test [8] is 279 nM (active); in test [10] it was 148 nM (active); in [12], 447 nM (active); in test [13] it was 464 nM (active); in test [14], 148 nM (active); in [15], 208 nM (active). The AC50 in test [16] is 148 nM (active); in [17], 511 nM (active); in test [18], 183 nM (active); in test [19] it was 467 nM (active); in [20], 148 nM (active). The outcome in [3] and in [9] was inactive.
